Data as given in ChEMBL document CHEMBL1961873, “Compounds: GSK PKIS; Assays: Nanosyn kinase panel” (2012).

Legend:
[1] = molecular target: T1, Inhibitor of nuclear factor kappa-B kinase subunit epsilon (Homo sapiens) (UniProt Q14164); details: at 1 µM;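 note: reported values are averaged percent inhibition figures against human IKKε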
T1 sequence (whole entry): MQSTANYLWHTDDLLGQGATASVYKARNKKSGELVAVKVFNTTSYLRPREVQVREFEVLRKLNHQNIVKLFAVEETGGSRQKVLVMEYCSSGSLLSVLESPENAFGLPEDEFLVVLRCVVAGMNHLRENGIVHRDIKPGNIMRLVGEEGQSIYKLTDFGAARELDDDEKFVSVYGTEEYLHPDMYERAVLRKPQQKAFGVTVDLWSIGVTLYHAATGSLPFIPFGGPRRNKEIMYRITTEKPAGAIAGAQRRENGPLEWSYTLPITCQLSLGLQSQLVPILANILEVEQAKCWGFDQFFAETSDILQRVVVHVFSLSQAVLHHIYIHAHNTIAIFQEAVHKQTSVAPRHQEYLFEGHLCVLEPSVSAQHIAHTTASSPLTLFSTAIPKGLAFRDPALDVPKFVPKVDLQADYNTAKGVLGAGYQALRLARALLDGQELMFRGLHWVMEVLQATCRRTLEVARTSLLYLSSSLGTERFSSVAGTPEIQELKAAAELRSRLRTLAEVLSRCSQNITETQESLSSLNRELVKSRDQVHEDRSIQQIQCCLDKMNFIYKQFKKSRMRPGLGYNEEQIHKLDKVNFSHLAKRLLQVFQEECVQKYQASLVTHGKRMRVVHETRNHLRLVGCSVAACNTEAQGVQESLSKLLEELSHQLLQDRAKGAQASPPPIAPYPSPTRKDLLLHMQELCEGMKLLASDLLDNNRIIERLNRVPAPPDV

[2] = molecular target: T2, Serine/threonine-protein kinase Nek1 (Homo sapiens) (UniProt Q96PY6); details: at 0.1 µM
T2 sequence (whole entry): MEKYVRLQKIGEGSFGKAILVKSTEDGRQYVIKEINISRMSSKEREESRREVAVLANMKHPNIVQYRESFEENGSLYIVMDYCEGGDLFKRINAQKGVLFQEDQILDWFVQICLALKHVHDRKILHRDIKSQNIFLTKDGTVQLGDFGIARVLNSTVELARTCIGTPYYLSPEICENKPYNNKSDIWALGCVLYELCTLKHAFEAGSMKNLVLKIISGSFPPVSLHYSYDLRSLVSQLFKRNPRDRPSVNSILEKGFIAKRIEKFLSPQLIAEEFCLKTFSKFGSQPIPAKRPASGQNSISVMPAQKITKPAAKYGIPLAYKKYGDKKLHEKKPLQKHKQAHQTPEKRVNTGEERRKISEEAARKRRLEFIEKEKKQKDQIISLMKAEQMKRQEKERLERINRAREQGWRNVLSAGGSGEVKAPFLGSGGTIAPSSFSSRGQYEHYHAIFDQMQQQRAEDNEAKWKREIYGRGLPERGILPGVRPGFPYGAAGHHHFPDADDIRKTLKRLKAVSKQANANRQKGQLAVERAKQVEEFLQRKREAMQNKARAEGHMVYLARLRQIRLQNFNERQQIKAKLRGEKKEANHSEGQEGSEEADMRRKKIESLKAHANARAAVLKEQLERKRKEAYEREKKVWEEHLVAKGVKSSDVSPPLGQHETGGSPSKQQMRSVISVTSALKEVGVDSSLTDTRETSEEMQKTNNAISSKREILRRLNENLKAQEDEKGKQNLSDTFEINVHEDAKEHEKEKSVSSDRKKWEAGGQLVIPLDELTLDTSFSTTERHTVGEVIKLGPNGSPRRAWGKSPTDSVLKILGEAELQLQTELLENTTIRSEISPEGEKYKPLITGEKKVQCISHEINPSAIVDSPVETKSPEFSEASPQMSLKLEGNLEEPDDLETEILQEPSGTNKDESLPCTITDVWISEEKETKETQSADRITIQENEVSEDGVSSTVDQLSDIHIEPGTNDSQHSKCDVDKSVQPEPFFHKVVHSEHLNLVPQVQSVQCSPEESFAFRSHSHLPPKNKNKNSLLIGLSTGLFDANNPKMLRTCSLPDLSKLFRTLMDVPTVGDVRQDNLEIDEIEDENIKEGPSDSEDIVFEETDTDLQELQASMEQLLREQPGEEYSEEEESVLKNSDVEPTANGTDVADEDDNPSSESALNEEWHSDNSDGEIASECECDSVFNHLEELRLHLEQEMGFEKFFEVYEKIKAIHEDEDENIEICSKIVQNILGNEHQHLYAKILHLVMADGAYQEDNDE

[3] = molecular target: T2, Serine/threonine-protein kinase Nek1 (Homo sapiens); details: at 1 µM
[4] = molecular target: T3, Serine/threonine-protein kinase Nek2 (Homo sapiens) (UniProt P51955); details: at 0.1 µM
T3 sequence (whole entry): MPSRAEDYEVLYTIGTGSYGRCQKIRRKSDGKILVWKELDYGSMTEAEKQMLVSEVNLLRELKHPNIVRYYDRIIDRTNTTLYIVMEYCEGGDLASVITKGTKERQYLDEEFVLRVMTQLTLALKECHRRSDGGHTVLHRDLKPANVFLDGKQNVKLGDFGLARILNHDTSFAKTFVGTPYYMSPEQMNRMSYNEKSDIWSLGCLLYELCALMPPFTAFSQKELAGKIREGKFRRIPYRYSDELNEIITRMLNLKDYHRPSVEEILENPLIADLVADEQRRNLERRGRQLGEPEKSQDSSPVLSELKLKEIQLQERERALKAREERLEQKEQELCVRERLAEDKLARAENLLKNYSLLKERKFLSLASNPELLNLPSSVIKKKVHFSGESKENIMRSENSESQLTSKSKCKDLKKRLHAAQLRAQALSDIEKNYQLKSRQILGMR

[5] = molecular target: T3, Serine/threonine-protein kinase Nek2 (Homo sapiens); details: at 1 µM
[6] = molecular target: Serine/threonine-protein kinase Nek6 (Homo sapiens) (UniProt Q9HC98); details: at 0.1 µM
[7] = molecular target: Serine/threonine-protein kinase Nek6 (Homo sapiens) (UniProt Q9HC98); details: at 1 µM
[8] = molecular target: Serine/threonine-protein kinase Nek7 (Homo sapiens) (UniProt Q8TDX7); details: at 0.1 µM
[9] = molecular target: Serine/threonine-protein kinase Nek7 (Homo sapiens) (UniProt Q8TDX7); details: at 1 µM
[10] = molecular target: T4, Serine/threonine-protein kinase Nek9 (Homo sapiens) (UniProt Q8TD19); details: at 0.1 µM
T4 sequence (whole entry): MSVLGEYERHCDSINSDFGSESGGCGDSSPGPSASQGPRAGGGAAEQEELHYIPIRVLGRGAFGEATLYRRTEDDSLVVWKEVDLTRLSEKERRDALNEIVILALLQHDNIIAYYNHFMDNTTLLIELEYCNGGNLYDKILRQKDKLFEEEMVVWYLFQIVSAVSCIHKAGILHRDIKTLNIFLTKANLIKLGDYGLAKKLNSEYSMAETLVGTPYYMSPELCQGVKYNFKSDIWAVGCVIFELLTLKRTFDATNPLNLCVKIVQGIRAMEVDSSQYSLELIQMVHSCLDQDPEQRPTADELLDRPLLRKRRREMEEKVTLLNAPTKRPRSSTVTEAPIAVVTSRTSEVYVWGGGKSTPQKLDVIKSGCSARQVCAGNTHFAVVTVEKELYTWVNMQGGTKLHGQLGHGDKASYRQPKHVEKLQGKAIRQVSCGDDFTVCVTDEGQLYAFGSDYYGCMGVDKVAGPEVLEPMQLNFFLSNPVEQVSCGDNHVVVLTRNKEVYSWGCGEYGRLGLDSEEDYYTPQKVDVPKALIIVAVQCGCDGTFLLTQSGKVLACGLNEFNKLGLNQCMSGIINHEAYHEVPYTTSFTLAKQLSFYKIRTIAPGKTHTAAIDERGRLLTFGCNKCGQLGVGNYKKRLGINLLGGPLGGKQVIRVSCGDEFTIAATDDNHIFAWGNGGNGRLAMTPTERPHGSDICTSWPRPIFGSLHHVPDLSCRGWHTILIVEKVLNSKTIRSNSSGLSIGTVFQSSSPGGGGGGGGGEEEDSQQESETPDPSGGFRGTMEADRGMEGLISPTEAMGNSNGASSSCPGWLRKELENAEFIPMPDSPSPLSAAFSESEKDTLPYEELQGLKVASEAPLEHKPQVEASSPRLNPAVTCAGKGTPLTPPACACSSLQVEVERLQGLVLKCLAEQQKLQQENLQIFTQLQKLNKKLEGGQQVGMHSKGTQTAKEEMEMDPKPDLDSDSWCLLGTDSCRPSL

[11] = molecular target: T4, Serine/threonine-protein kinase Nek9 (Homo sapiens); details: at 1 µM
[12] = molecular target: Serine/threonine-protein kinase PLK1 (Homo sapiens) (UniProt P53350); details: at 0.1 µM
[13] = molecular target: Serine/threonine-protein kinase PLK1 (Homo sapiens) (UniProt P53350); details: at 1 µM
[14] = molecular target: T5, Dual specificity protein kinase TTK (Homo sapiens) (UniProt P33981); details: at 0.1 µM
T5 sequence (whole entry): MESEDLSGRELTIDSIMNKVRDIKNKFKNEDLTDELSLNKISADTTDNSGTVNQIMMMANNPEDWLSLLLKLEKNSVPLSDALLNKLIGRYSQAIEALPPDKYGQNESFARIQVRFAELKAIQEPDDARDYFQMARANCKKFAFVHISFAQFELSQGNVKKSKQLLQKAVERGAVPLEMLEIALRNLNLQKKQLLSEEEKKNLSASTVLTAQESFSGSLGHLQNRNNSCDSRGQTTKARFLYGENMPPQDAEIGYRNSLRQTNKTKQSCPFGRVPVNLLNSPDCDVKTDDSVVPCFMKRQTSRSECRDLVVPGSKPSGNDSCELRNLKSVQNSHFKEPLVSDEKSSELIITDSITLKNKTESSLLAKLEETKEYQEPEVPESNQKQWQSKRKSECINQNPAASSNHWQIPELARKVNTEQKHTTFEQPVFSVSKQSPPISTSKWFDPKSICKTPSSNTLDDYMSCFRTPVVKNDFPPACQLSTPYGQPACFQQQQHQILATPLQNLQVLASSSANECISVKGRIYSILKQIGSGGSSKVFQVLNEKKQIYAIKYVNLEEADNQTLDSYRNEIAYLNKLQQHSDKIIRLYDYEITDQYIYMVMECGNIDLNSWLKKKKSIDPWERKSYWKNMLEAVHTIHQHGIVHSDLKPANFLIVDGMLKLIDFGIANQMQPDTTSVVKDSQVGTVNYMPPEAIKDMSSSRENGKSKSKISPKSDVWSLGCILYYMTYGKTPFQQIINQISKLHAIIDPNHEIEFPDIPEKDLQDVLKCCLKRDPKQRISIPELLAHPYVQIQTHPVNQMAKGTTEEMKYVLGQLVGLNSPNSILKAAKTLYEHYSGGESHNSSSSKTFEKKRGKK

[15] = test system: T6, Receptor-type tyrosine-protein kinase FLT3 (Homo sapiens), P36888 [D835Y]; details: at 1 µM
T6 sequence (whole entry): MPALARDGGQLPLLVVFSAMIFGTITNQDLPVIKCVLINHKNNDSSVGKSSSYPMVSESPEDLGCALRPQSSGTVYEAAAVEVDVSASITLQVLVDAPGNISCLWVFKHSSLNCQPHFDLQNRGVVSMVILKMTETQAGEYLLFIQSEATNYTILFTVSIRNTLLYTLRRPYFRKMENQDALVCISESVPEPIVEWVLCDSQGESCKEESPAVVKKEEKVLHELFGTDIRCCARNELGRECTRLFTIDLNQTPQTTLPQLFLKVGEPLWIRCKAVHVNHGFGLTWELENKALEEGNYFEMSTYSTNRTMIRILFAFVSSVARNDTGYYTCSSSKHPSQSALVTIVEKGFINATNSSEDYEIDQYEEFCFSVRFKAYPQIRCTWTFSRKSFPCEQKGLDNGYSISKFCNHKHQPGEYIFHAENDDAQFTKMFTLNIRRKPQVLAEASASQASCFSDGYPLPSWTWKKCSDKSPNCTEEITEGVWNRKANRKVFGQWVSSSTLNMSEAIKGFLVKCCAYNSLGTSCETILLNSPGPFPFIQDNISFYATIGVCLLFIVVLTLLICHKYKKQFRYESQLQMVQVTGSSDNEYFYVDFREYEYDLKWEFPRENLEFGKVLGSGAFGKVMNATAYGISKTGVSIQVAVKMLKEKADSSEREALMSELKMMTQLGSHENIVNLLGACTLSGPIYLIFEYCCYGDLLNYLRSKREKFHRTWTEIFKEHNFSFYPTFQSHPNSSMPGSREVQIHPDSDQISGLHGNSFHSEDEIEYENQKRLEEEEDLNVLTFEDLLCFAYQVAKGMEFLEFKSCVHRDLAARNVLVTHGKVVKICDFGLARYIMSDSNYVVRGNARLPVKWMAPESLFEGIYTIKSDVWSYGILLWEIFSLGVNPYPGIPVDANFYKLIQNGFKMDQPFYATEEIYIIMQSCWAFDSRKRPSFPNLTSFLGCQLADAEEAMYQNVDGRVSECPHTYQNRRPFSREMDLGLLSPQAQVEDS

[16] = molecular target: Vascular endothelial growth factor receptor 3 (Homo sapiens) (UniProt P35916); details: at 0.1 µM
[17] = molecular target: Vascular endothelial growth factor receptor 3 (Homo sapiens) (UniProt P35916); details: at 1 µM
[18] = molecular target: Macrophage colony-stimulating factor 1 receptor (Homo sapiens) (UniProt P07333); details: at 0.1 µM
[19] = molecular target: Macrophage colony-stimulating factor 1 receptor (Homo sapiens) (UniProt P07333); details: at 1 µM
[20] = molecular target: Tyrosine-protein kinase Fyn (Homo sapiens) (UniProt P06241); details: at 0.1 µM
Tyrosine-protein kinase Fyn (Homo sapiens), sequence (P06241 2-537 limits assumed): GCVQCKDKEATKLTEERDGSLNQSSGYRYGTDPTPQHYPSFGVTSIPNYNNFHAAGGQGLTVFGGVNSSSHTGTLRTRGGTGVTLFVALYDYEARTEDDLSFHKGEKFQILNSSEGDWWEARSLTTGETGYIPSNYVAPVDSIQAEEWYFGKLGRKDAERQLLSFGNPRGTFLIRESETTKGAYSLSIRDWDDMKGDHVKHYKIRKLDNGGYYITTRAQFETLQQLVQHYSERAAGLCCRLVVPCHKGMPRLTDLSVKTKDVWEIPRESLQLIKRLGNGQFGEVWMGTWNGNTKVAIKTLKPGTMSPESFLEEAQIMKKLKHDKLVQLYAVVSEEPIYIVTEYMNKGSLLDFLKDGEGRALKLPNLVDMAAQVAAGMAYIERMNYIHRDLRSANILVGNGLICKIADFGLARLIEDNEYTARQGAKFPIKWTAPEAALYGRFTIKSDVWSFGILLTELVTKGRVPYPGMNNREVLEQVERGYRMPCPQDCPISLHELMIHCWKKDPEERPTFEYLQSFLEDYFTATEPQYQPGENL

Serine/threonine-protein kinase PLK1 (Homo sapiens), sequence (P53350 whole entry): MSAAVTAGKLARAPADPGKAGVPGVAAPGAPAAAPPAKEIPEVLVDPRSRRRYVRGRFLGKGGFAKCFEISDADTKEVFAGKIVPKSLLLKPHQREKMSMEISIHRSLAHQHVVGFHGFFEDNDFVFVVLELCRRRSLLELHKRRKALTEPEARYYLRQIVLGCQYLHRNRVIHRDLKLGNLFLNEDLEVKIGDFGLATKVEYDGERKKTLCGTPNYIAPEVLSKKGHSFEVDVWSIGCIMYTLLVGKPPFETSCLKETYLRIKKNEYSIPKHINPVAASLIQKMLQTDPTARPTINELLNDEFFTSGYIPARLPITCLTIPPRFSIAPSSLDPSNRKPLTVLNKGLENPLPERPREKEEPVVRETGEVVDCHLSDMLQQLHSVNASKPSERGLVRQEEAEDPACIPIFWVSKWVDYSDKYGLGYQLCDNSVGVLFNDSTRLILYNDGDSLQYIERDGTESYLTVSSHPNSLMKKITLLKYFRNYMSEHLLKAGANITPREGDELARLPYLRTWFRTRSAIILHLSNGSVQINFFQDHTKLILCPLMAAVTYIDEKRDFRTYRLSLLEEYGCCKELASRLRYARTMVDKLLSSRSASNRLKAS
Serine/threonine-protein kinase Nek7 (Homo sapiens), sequence (Q8TDX7 whole entry, looked up): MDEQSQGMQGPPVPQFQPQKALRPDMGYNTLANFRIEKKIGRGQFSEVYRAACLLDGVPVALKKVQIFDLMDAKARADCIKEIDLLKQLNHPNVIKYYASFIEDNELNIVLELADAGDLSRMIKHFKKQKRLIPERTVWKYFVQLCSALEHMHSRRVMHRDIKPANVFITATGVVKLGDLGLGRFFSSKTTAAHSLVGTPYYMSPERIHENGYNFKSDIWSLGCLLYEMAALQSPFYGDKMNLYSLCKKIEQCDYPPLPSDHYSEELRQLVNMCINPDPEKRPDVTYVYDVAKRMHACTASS
Serine/threonine-protein kinase Nek6 (Homo sapiens), sequence (Q9HC98 whole entry): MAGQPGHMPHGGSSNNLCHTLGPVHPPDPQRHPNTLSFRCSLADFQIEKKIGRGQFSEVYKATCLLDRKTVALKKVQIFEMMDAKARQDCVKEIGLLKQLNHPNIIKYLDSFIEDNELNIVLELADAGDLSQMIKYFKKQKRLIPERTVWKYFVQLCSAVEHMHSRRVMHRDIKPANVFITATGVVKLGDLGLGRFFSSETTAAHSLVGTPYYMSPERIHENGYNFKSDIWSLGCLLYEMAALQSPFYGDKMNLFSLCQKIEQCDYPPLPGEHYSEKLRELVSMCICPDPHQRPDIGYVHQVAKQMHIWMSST
Macrophage colony-stimulating factor 1 receptor (Homo sapiens), sequence (P07333 whole entry): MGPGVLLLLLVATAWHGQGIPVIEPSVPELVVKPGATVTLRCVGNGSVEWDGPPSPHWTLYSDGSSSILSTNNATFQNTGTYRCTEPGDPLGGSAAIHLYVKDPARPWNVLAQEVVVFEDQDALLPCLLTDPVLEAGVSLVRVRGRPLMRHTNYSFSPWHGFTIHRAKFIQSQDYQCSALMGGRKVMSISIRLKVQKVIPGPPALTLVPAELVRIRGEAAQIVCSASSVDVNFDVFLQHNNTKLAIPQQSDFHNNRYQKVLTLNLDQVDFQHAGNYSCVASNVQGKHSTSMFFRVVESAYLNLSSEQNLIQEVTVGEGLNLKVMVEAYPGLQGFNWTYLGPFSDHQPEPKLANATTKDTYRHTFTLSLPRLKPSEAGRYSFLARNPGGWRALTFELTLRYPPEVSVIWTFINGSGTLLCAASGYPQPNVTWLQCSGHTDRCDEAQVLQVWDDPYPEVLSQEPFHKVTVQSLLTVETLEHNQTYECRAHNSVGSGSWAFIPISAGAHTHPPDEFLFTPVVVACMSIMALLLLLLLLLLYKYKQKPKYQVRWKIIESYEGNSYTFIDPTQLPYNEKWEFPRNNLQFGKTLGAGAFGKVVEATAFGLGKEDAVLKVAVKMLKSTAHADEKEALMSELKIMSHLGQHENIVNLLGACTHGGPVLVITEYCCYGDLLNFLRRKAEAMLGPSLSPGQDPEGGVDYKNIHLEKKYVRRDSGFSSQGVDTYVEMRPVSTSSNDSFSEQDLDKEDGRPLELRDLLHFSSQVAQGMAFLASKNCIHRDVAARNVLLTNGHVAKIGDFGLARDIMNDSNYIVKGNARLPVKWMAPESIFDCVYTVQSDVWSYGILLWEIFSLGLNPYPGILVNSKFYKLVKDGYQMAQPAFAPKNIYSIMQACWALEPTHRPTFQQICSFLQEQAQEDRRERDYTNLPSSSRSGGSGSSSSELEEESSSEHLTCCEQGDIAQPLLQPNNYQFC
Vascular endothelial growth factor receptor 3 (Homo sapiens), sequence (P35916 whole entry): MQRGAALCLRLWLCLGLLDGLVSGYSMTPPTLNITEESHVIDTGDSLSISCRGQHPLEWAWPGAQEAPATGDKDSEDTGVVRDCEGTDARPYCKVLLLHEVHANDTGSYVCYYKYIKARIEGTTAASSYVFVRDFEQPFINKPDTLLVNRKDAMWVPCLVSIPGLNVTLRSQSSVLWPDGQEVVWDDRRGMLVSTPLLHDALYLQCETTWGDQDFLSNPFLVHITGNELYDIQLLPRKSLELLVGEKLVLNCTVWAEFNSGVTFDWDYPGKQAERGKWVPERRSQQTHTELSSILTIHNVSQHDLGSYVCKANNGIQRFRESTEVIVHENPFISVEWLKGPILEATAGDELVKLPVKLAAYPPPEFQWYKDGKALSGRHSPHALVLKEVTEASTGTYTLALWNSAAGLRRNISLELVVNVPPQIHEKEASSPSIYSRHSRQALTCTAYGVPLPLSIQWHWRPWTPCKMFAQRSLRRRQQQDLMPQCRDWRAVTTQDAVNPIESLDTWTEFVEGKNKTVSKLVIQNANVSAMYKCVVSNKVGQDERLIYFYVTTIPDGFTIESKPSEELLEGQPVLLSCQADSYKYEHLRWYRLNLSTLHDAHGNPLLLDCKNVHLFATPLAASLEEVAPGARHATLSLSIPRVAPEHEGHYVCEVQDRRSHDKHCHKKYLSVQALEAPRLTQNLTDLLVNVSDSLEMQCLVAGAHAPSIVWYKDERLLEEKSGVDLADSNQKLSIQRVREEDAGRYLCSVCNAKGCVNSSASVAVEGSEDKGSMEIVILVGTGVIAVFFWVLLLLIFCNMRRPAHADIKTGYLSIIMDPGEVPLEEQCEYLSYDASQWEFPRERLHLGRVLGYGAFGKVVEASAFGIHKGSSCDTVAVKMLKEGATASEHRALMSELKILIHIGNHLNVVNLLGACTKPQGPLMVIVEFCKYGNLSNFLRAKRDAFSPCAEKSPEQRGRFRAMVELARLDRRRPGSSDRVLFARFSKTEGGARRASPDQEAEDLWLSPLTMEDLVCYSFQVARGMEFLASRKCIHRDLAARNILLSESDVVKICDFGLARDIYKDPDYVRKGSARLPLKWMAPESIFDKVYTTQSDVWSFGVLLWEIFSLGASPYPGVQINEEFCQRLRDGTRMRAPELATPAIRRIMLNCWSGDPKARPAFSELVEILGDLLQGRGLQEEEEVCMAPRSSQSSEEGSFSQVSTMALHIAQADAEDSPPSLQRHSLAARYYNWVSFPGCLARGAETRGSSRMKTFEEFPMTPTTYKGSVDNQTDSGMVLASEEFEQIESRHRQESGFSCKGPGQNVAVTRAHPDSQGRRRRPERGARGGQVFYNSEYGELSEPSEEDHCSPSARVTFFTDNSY

SMILES: COc1cccc(-n2ncc3c(N/N=C/c4ccncc4)ncnc32)c1
- inhibition [1]: 9.13%
- inhibition [2]: 3.6%
- inhibition [3]: 12.5%
- inhibition [4]: 5.11%
- inhibition [5]: 5.47%
- inhibition [6]: 4.03%
- inhibition [7]: 3.93%
- inhibition [8]: 2.45%
- inhibition [9]: 3.46%
- inhibition [10]: 7.16%
- inhibition [11]: 6.71%
- inhibition [12]: 2.19%
- inhibition [13]: 3.32%
- inhibition [14]: 8.59%
- inhibition [15]: 52.1%
- inhibition [16]: 9.86%
- inhibition [17]: 38.4%
- inhibition [18]: 6.17%
- inhibition [19]: 30.2%
- inhibition [20]: 26.5%

SMILES: COc1cccc(COc2cc(-n3cnc4ccccc43)sc2C(N)=O)c1
- inhibition [1]: -7.06%
- inhibition [2]: 0.41%
- inhibition [3]: 4.13%
- inhibition [4]: 8.56%
- inhibition [5]: 1.43%
- inhibition [6]: 1.63%
- inhibition [7]: -0.37%
- inhibition [8]: 0.3%
- inhibition [9]: 0.66%
- inhibition [10]: 0.4%
- inhibition [11]: 8.39%
- inhibition [12]: 66.5%
- inhibition [13]: 92.2%
- inhibition [14]: 3.72%
- inhibition [15]: -4.13%
- inhibition [16]: -2.19%
- inhibition [17]: 4.75%
- inhibition [18]: -8.31%
- inhibition [19]: -1.4%
- inhibition [20]: 0%
